Screening results from PubChem.
An excerpt weighted towards active compounds, which were near 12% of everything screened.
AMA1 RON2 block = disrupts binding of P. falciparum AMA1 to RON2; AlphaScreen AMA1-biotinylated RON2 peptide binding; Potency, µM (doses to about 58.2 µM), usual class: inhibitors; AID 720542; 360,000 compounds, 0.2% hits; also: nearly all actives have a fitted effect of over 45% in size
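AMA1 (3D7) with his tag at 25 nM final met compounds first, then biotinylated RON2 peptide at 25 nM; detection used donor plus acceptor beads, 10 µg/mL apiece, read by AlphaScreen after 30 min at room temperature.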
HCV inh = HCV inhibition; Potency, µM (doses to about 41.8 µM), usual class: inhibitors; AID 651820; Huh7.5.1 HCVcc-Cre infection, luciferase reporter, 44 h; 340,000 compounds, 3.4% hits
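Antiviral activity was scored by luciferase reporter output from cells infected with HCVcc-Cre (~0.5 moi) in presence of compound, 44 h infection period, cells seeded 1,000/well 4 h prior.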
Pf growth 96h = P. falciparum growth inhibition at 96 hour, primary screen for plastid delayed-death inhibitors; P. falciparum luciferase reporter growth, 96 h; Potency, µM (series often up to 28.7 µM), most hits filed as inhibitors; 320,000 compounds, 6.9% hits; AID 504834
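Parasite growth measured via integrated firefly luciferase reporter in P. falciparum. Infected erythrocytes at 2% hematocrit, 0.05% parasitemia final were treated 96 hours at 37 C under 5% CO2, and luminescence was read.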
SARS PLpro yeast = blocks SARS-CoV papain-like protease in a yeast assay. S. cerevisiae expressing SARS-CoV PLpro, growth rescue. Potency, µM (top dose mostly 32.9 µM), most hits filed as activators. 330,000 compounds, 0.19% hits. AID 485353; calls by dose curve; also: nearly all actives have a fitted effect of over 55% in size
Pf growth 48h = P. falciparum growth inhibition at 48 hours (one generation); P. falciparum luciferase growth in erythrocytes, 48 h; 310,000 compounds, 5.9% hits; AID 504832; Potency, µM (titrated, usually from 28.7 µM), actives largely listed as inhibitors
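Growth was read as firefly luciferase luminescence after a 48 h, 37 C, 5% CO2 exposure of compounds to reporter-bearing P. falciparum cultures (0.1% parasitemia, 2% hematocrit final) in Albumax-supplemented RPMI 1640.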
NS1 inh = blocks influenza NS1 protein function; Potency, µM (titrated, usually from 46.1 µM); 270,000 compounds, 0.4% hits; AID 2326; calls by dose curve; also: actives are rising curves; nearly all actives have a fitted effect of over 50% in size
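Recovery from NS1-induced slow growth read by OD600 in budding yeast switched to galactose assay medium (pH 6.0, -URA) at 1:100 dilution. Compound 23 nl per well; the matching strain lacking NS1 serves as control.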
Each line names hits and unclear results; the compound was inactive in the other large screens. Unless noted, calls follow the shape of the dose curve; as a rule, active = well fitted curve in the direction sought with a large enough effect; inconclusive = small, poorly fitted or top-dose-only effect, or another doubt; inactive = no such curve, though single readings can be large; an effect the other way counts as inactive or inconclusive.

CCN(CC(=O)NCc1cccs1)C(=O)c1ccc(S(=O)(=O)Nc2ccccc2Cl)cc1	Pf growth 48h inconclusive (no result: NS1 inh)
CNS(=O)(=O)c1ccc2c3c(cccc13)C(=O)N2	none
C#CCOCCOCCOCCNc1nc(N2CCN(C(=O)Cn3cc(CCCN=C(N)N)nn3)CC2)nc(N2CCN(C(=O)[C@H]([C@@H](C)O)n3cc(CCCCN)nn3)CC2)n1	Pf growth 96h 10µM (no result: NS1 inh)
COc1ccc(C(C(=O)NC2CCCCC2)N(C(=O)CCl)c2cccc(Cl)c2)cc1 (centres undefined)	HCV inh 1.6µM, Pf growth 96h inconclusive, Pf growth 48h inconclusive
COc1cc(CNc2nccn3ccnc23)cc(OC)c1	none (no result: HCV inh, Pf growth 96h, SARS PLpro yeast, Pf growth 48h, NS1 inh)
COc1ccc(NC(=O)Nc2cccc(C)n2)cc1	none
CCOC(=O)c1ccc(-n2ccnc2)c(NC(=O)c2ccc(C(C)(C)C)cc2)c1	HCV inh inconclusive, Pf growth 96h 15µM, Pf growth 48h 13µM
CCOC(=O)N=S(N)(=O)c1ccccc1 (centres undefined)	Pf growth 96h 10µM (no result: SARS PLpro yeast)
CC(=O)c1cc(F)c(N2CCN(C(=O)COc3ccccc3F)CC2)cc1C	HCV inh inconclusive, Pf growth 48h 14.7µM
CCOC(=O)Cc1csc(/N=C/c2c(O)n(-c3ccccc3C(F)(F)F)c(=O)c3ccccc23)n1	HCV inh inconclusive, Pf growth 48h inconclusive
COc1ccccc1NC(=O)CCSc1nc(C)cs1	none
CCN(CC)c1cc2nc(C)n(Cc3ccccc3)c(=O)c2cc1NC(=O)C1CC1	HCV inh inconclusive, Pf growth 48h 7.38µM
O=C(OCC(=O)c1c[nH]c2ccccc12)c1ccc(Br)o1	none (no result: Pf growth 96h)
Cc1ccc(NC(=O)Cn2nc(C(=O)O)c3ccccc3c2=O)cc1S(=O)(=O)N1CCCCCC1	none (no result: Pf growth 96h, SARS PLpro yeast, Pf growth 48h, NS1 inh)
O=C(NCc1ccc(F)cc1)c1cc(C2CCCCN2S(=O)(=O)c2ccc(F)cc2F)on1 (centres undefined)	none (no result: HCV inh, Pf growth 96h, SARS PLpro yeast, Pf growth 48h, NS1 inh)
COc1ccc(S(=O)(=O)N2CCOCC2)cc1NC(=O)CN(C)CC(=O)Nc1cccc(F)c1	none (no result: Pf growth 96h, Pf growth 48h, NS1 inh)
O=C1Nc2ccc(NS(=O)(=O)c3cccs3)c3cccc1c23	Pf growth 96h 10.4µM
Cc1ccc2c(c1)C1CN(C)CCC1N2C(=O)Nc1cccc(C(F)(F)F)c1 (centres undefined)	HCV inh inconclusive, Pf growth 48h 9.3µM (no result: Pf growth 96h)
CCOC(=O)CSc1ncnc2c1cnn2-c1ccccc1	none
CCC(C)NCCCOc1cc(Cl)ccc1Cl (centres undefined)	none (no result: Pf growth 48h)
O=C(Nc1ccc(F)c(Cl)c1)c1cc(C2CCCCN2C(=O)c2cccs2)on1 (centres undefined)	none (no result: HCV inh, Pf growth 96h, SARS PLpro yeast, Pf growth 48h, NS1 inh)
Cc1ccc2c(c1)C1CN(C)CCC1N2C(=O)c1cccc(S(=O)(=O)N2CC(C)CC(C)C2)c1 (centres undefined)	Pf growth 96h 13µM, Pf growth 48h inconclusive (no result: NS1 inh)
CC(=O)c1ccc(NC(=O)CSc2nnc(-c3ccco3)c(-c3ccco3)n2)cc1	AMA1 RON2 block inconclusive, HCV inh inconclusive
COC(CN(C(=O)CCl)C(C(=O)NC1CCCCC1)c1ccc(C)cc1)OC (centres undefined)	none
O=S(=O)(N/N=C/c1cccnc1)c1ccc(Cl)c(Cl)c1	none
CCOC(=O)C1=C(Cn2cnc3ccccc32)NC(=O)NC1c1ccc(Cl)cc1 (centres undefined)	Pf growth 96h 5.9µM, SARS PLpro yeast inconclusive (no result: Pf growth 48h)
O=C(CC1C(=O)NCCN1Cc1cccc(Oc2ccccc2)c1)NCCCn1cccn1 (centres undefined)	Pf growth 96h 10µM
CN(C)S(=O)(=O)c1cccc(NC(=O)COC(=O)/C=C/c2ccc([N+](=O)[O-])cc2)c1	none (no result: NS1 inh)
Cn1nc(C(=O)NCc2ccc(F)cc2)c2c1-c1ccccc1S(=O)(=O)C2	HCV inh 14µM
COC(=O)C1=C(c2ccc(F)cc2OCc2ccccc2)C[C@@H]2CC[C@H]1N2C(=O)N1CCC(O)(c2ccc(Cl)cc2)CC1	HCV inh inconclusive (no result: Pf growth 96h, Pf growth 48h, NS1 inh)
